From PubChem BioAssay (EPA / NIEHS) come the findings set out here.

Read-out in assay [1]: Tumor necrosis factor receptor 1 (TNFRSF1A), TNFRSF1A (gene 7132)
The experiment in a line: LTEA_HepaRG_TNFRSF1A: Life Technologies and Expression Analysis (LTEA) Assay for Tumor necrosis factor receptor 1 (TNFRSF1A) using HepaRG (AID 2283535). Conditions: mRNA level, 48 h; actives raise or lower the signal. The procedure, abridged: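 Differentiated HepaRG cells in serum-free induction medium, exposed 48 h in duplicate to 8 half-log concentrations up to 100 uM in 0.5% DMSO. TNFRSF1A mRNA by Fluidigm TaqMan qRT-PCR, normalized to ACTB, GAPDH, POLR2A; bidirectional fit.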

Read-out in assay [2]: Thyroid Hormone Responsive (THRSP), THRSP (gene 7069)
The experiment in a line: LTEA_HepaRG_THRSP: Life Technologies and Expression Analysis (LTEA) Assay for Thyroid Hormone Responsive (THRSP) using HepaRG (AID 2283536). The following applies: mRNA level, 48 h; actives raise or lower the signal. The procedure, abridged:
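THRSP transcript quantified by Fluidigm qRT-PCR against three housekeeping genes after 48 h chemical exposure of HepaRG cells in serum-free induction medium; eight-point half-log series, top 100 uM, 0.5% DMSO vehicle, duplicate wells.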

Read-out in assay [3]: Cellular tumor antigen p53 (Homo sapiens) (UniProt P04637)
The experiment in a line: LTEA_HepaRG_TP53: Life Technologies and Expression Analysis (LTEA) Assay for Tumor Protein P53 (TP53) using HepaRG (AID 2283537). Conditions: mRNA level, 48 h; actives raise or lower the signal. The procedure, abridged: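 HepaRG, 48 h exposure, top 100 uM, half-log 8-point, 0.5% DMSO vehicle, duplicates. Read: TP53 mRNA by TaqMan qRT-PCR, normalised to ACTB/GAPDH/POLR2A; bidirectional fit vs DMSO.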

Read-out in assay [4]: UDP glucuronosyltransferase (UGT1A1), UGT1A1 (gene 54658)
The experiment in a line: LTEA_HepaRG_UGT1A1: Life Technologies and Expression Analysis (LTEA) Assay for UDP glucuronosyltransferase (UGT1A1) using HepaRG (AID 2283538). The following applies: mRNA level, 48 h; actives raise or lower the signal. An outline of the steps:
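mRNA induction or loss of UGT1A1, by TaqMan qRT-PCR, in duplicate HepaRG wells after 48 h exposure to half-log dilutions topping at 100 uM; DMSO (0.5%) served as baseline.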

Read-out in assay [5]: UDP glucuronosyltransferase (UGT1A6), UGT1A6 (gene 54578)
As to the kind of experiment: LTEA_HepaRG_UGT1A6: Life Technologies and Expression Analysis (LTEA) Assay for UDP glucuronosyltransferase (UGT1A6) using HepaRG (AID 2283539). Conditions: mRNA level, 48 h; actives raise or lower the signal. The procedure, abridged: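 Differentiated HepaRG cells, ~100,000/well, were exposed for 48 h in serum-free induction medium with 0.5% DMSO to 8-point half-log series topping at 100 uM, in duplicate. mRNA measured by Fluidigm TaqMan qRT-PCR, normalized to ACTB, GAPDH and POLR2A.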

Read-out in assay [6]: X-box binding protein 1 (XBP1), XBP1 (gene 7494)
As to the kind of experiment: LTEA_HepaRG_XBP1: Life Technologies and Expression Analysis (LTEA) Assay for X-box binding protein 1 (XBP1) using HepaRG (AID 2283540). Conditions: mRNA level, 48 h; actives raise or lower the signal. The procedure, abridged:
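Differentiated human HepaRG cells in serum-free induction medium exposed 48 h in duplicate to eight half-log concentrations up to 100 uM in 0.5% DMSO. XBP1 mRNA measured by Fluidigm TaqMan qRT-PCR, normalized to ACTB, GAPDH, POLR2A; bidirectional fitting against DMSO.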

The nature of assay [7]: TOX21_p53_BLA_p3_viability: Viability Assessment in the Tox21 HCT-116 p53 Agonism Beta-lactamase Assay, Phase 3 (AID 2283593; active = hit-call score of the fitted dose curve at least 0.9, where 1 is the maximum;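 note: cells exposed to compound for 16 h before reading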). An outline of the steps: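 Cellular ATP was quantified by CellTiter-Glo luminescence, read after 30 min at room temperature. Beforehand, HCT116 cells (4000/well) received compound 5 h post-seeding, 217-fold diluted from DMSO, then incubated 16 h at 37C.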

Assay [8] can be described thus: ATG_XTT_Cytotoxicity: Cytotoxicity Assessment in the Attagene TRANS-FACTORIAL HepG2 Assay (AID 2283584; active = hit-call score of the fitted dose curve at least 0.9, where 1 is the maximum;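 for AC50: XTT signal for cell number as viability in transfected HepG2 cells; cells exposed to compound for 24 h before reading; active means loss of viability signal versus DMSO baseline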). An outline of the steps: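 HepG2 cells transiently transfected with GAL4-UAS multiple reporter units, dosed 24 h; cytotoxicity read by XTT as loss of signal versus DMSO baseline.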
The nature of assay [9]: LTEA_HepaRG_LDH_cytotoxicity: Cytotoxicity Assessment in the Life Technologies and Expression Analysis (LTEA) Assay (AID 2283563; active = hit-call score of the fitted dose curve at least 0.9, where 1 is the maximum;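 for AC50: LDH activity released into spent culture medium as a marker of cell death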). An outline of the steps: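 Differentiated HepaRG cells in serum-free induction medium, exposed 48 h in duplicate to 8 half-log concentrations up to 100 uM in 0.5% DMSO. Cytotoxicity from LDH measured in spent medium, fit relative to DMSO.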
Assay [10] concerns the target Cellular tumor antigen p53 (Homo sapiens) (UniProt P04637). As to the kind of experiment: TOX21_p53_BLA_p2_ratio: Tox21 HCT-116 p53 Agonism Beta-lactamase Assay, Ratio, Phase 2 (AID 2283592; active = hit-call score of the fitted dose curve at least 0.9, where 1 is the maximum). An outline of the steps:
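First, HCT116 reporter cells settle for 5 h at 37C. Next, DMSO compound solutions are pinned in (217-fold dilution) and left 16 h. Finally, CCF4-AM substrate is loaded 2 h at room temperature and the 460/530 nm ratio read.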

Where “and” joins values, the source holds several entries; their conditions need not be identical. Identical values can stand only once. Results filed as inconclusive are left out. A structure can be active in one record and inactive in another. Calls of active or inactive are those of the source. Rule for the calls, unless noted: active = hit-call score of the fitted dose curve at least 0.9, where 1 is the maximum; inactive = score below 0.9.

Chain of Cellular tumor antigen p53 (Homo sapiens) (P04637 whole entry, looked up): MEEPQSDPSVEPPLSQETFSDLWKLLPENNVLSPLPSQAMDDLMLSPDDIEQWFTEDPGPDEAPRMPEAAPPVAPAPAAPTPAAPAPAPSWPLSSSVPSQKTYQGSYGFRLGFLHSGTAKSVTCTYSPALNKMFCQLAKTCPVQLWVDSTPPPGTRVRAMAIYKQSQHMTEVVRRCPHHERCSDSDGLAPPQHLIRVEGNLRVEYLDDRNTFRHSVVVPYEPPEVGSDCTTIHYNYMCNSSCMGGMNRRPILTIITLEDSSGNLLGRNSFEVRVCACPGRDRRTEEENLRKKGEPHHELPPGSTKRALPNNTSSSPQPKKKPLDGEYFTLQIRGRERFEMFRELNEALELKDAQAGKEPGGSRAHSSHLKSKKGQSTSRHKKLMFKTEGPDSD

In the case of `CC(C)(C)[C@@H](O)[C@@H](Cc1ccc(Cl)cc1)n1cncn1`, the result in [1], in [3], in [5], in assay [6] and in [7] was inactive. The AC50 in [2] was 32.7 µM (active); in assay [4], 6.98 µM (active).

Take `c1ccc(Nc2ccccc2)cc1`: the result in [1], in assay [2], in assay [3], in assay [4], in [5] and in [6] was inactive. Besides, the call in assay [8] and in [7] was inactive.

As to `Oc1ccc(C(c2ccc(O)cc2)C(Cl)(Cl)Cl)cc1`, the AC50 is 87.3 µM (active) in [1]; 90.4 µM (active) in [3]; 88.5 µM (active) in assay [4]; 79.2 µM (active) in assay [5]; 74.1 µM (active) in assay [6]; 46.1 µM (active) in assay [7]. Besides, the compound was classed as inactive in assay [2], in assay [8] and in assay [7].

Consider `CCSC(=O)N(CC(C)C)CC(C)C`, for which the compound was called inactive in [1], in assay [2], in assay [3], in assay [4], in assay [5] and in assay [6]. In addition, the call in [9] was inactive.

In the case of `COC(=O)CSc1cc(N=c2sc(=O)n3n2CCCC3)c(F)cc1Cl`, the result in assay [1], in assay [2], in assay [3], in assay [5], in [9] and in assay [7] was inactive. Further, in [4], the AC50 was 41.4 µM (active).

As to `C=CCOC(Cn1ccnc1)c1ccc(Cl)cc1Cl` (stereo not given), the AC50 in assay [1] was 77.8 µM (active); in assay [2], 36.2 µM (active); in assay [3], 12.2 µM (active); in [4], 77.5 µM (active); in [5] it was 72.4 µM (active). Moreover, in assay [8], the call was inactive.

As to `CCOC(=O)COc1cc(-n2ncc(C(F)(F)F)c(C)c2=O)c(F)cc1Cl`, the compound was called inactive in [1], in assay [2], in assay [3], in assay [4] and in [5].

As for `COC(=O)c1ccccc1C(=O)O`, the result in [1], in assay [2], in assay [3], in assay [4] and in assay [5] was inactive.

In the case of `CCOC(=O)c1ccc(O)cc1`, the compound was called inactive in assay [1], in [2], in [3], in assay [4], in assay [5] and in assay [6]. Further, the outcome in assay [8] and in [7] was inactive.

In the case of `CCCCC(CC)COC(=O)c1ccccc1C(=O)O` (stereo not given), the call in [1], in [2], in [3], in assay [5], in assay [9] and in assay [8] was inactive. Also, in assay [7], the call was inactive. For the same compound, the AC50 in assay [4] is 64.9 µM (active).

`C#CCOC(=O)[C@@H](C)Oc1ccc(Oc2ncc(Cl)cc2F)cc1`: the compound was classed as inactive in assay [1], in assay [2], in assay [3], in assay [5], in [6] and in assay [10]. Further, the call in assay [7] was inactive. Moreover, the AC50 in [4] was 20.2 µM (active).

With `C[C@]12CC[C@@H]3c4ccc(O)cc4C[C@@H](CCCCCCCCCS(=O)CCCC(F)(F)C(F)(F)F)[C@H]3[C@@H]1CC[C@@H]2O` (stereo not given in full), the AC50 in [1] was 0.0802 µM (active); in assay [2] it was 13.7 µM (active); in [3] it was 0.0628 µM (active); in assay [4] it was 26.9 µM (active); in assay [5], 50 µM (active). In addition, the compound was classed as inactive in [9], in assay [8] and in assay [7].

As for `CCCN(CCC)c1c([N+](=O)[O-])cc(C(F)(F)F)c(N)c1[N+](=O)[O-]`, the outcome in [1], in assay [3] and in [5] was inactive. Besides, the AC50 in [2] is 22.5 µM (active); in assay [4] it was 6.48 µM (active); in assay [6] it was 28.9 µM (active); in assay [7] it was 44.7 µM (active).

As to `OB(O)O`, the call in [1], in assay [2], in assay [3], in assay [4], in [5] and in assay [6] was inactive.

Consider `CC1(C)C(C=C(Cl)Cl)C1C(=O)OCc1cccc(Oc2ccccc2)c1` (stereo not given), for which the outcome in assay [1], in assay [2], in assay [3], in assay [5], in assay [6] and in [9] was inactive. The result in [8] and in assay [7] was inactive. Also, the AC50 in assay [4] is 14.6 µM (active).

For `C[C@]12C[C@H](O)[C@H]3[C@@H](CCC4=CC(=O)CC[C@@]43C)[C@@H]1CC[C@@H]2C(=O)CO`, the call in assay [1], in assay [3], in [5], in assay [9], in assay [8] and in assay [10] was inactive. The call in assay [7] was inactive. In addition, the AC50 in [2] and in assay [4] was 50 µM (active) throughout.

Turning to `O=C(O)c1ccccc1`, the compound was called inactive in [1], in assay [2], in assay [3], in [4], in assay [5] and in [9]. For the same compound, the compound was called inactive in assay [8] and in assay [7].

Regarding `CN(C)C(=O)Nc1ccc(Cl)c(Cl)c1`, the compound was classed as inactive in assay [1], in [3], in assay [5], in assay [9], in assay [8] and in assay [7]. In addition, the figures for the AC50 in assay [2] and in assay [4] were 27.2 µM (active) and 23.5 µM (active), respectively.

For `CCNc1nc(N)nc(Cl)n1`, the compound was called inactive in assay [1], in [2], in assay [3] and in assay [5]. The AC50 in assay [4] is 1.03 µM (active).

On to `CC(=O)S[C@@H]1CC2=CC(=O)CC[C@]2(C)[C@H]2CC[C@@]3(C)[C@@H](CC[C@@]34CCC(=O)O4)[C@H]12`, for which the outcome in [1], in [3], in assay [8] and in assay [7] was inactive. For the same compound, the AC50 in [2] was 36.5 µM (active); in assay [4], 72.2 µM (active); in [5] it was 50 µM (active); in assay [9] it was 79.1 µM (active).

On to `COCCO`, for which the compound was called inactive in assay [1], in [2], in assay [3], in [4], in assay [5] and in assay [8].

Take `CC(C)CCCCCCc1ccc(O)cc1`: the result in assay [1], in assay [2], in assay [3], in assay [4], in assay [5] and in assay [6] was inactive. In addition, the outcome in assay [7] was inactive. In addition, the AC50 in [8] was 50 µM (active) [middle of 4 runs]; in [7], 66.6 µM (active) and 71.5 µM (active).

Take `CC(C)(c1ccc(O)cc1)c1ccc(O)cc1`: the compound was called inactive in assay [1], in assay [2], in assay [3], in [4], in assay [5] and in [6]. Besides, the compound was called inactive in assay [9], in [8] and in assay [7].

What is called AC50 is the midpoint of the concentration-response curve, whichever way the signal moves.
